The record followed here is PubChem BioAssay (Tox21).

In test [1] the target is Thyrotropin receptor (Homo sapiens) (UniProt P16473). As to the kind of experiment: qHTS assay to identify small molecule agonists of the thyroid stimulating hormone receptor (TSHR) signaling pathway (AID 1224843; calls by dose curve; also: nearly all actives have a fitted effect of over 45% in size; also: potency is read from the fitted curve at half-maximal effect; as to activation: % is scaled to controls: 0 for no effect and ±100 for the full control effect). The essentials:
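HEK293 cells stably bearing the thyrotropin receptor were plated at 800 cells/well and challenged with compound (30 min, RT). Accumulated cAMP was quantified via cAMP-d2 competing for cryptate-tagged antibody.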

Test [2] is described as follows: qHTS assay to identify small molecule agonists of the hypoxia (HIF-1) signaling pathway - cell viability counter screen (AID 1224844; calls by dose curve; also: nearly all actives have a fitted effect of over 50% in size; also: potency is read from the fitted curve at half-maximal effect). The method in brief:
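HRE-bla ME-180 cells, 2,000/well in 0.5% dialyzed FBS medium, treated 17 h at 37C with compounds. Viability read in the same wells as the bla reporter, by CellTiter-Glo luminescence after 30 min at room temperature.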
In general terms: Quantitative high-throughput screening tests each substance at several concentrations.

Test [3] is described as follows: qHTS assay to identify small molecule agonists of H2AX (AID 1224845; active = well fitted activation curve with a large enough effect in the signal ratio in the repeat runs, not every such curve was filed as active; the % refers to the signal ratio; also: % is scaled to controls: 0 for no effect and ±100 for the full control effect). The method in brief: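 Phospho-H2AX Ser139 measured by HTRF (ex 320 nm; em 665 and 620 nm) after 24 hr antibody incubation. Compounds, 15 concentrations, 0.76% DMSO, were applied to CHO-K1 cells for 3hr at 37C before lysis.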
Test [4] can be described thus: qHTS assay to identify small molecule agonists of H2AX - cell viability counter screen (AID 1224847; calls by dose curve; also: nearly all actives have a fitted effect of over 30% in size; also: potency is read from the fitted curve at half-maximal effect). The method in brief:
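CHO-K1 wt, 1000 cells/well, o/n 37C; cpds 15 conc, 3 h 37C, 0.76% DMSO; CellTiter-Glo, 30 min RT, luminescence.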

Test [5] is described as follows: qHTS RealTime-Glo MT Cell Viability Assay in HepG2 cells - 24 hour (AID 1224867). Also: nearly all actives have a fitted effect of over 50% in size. Also: potency is read from the fitted curve at half-maximal effect. The method in brief: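 Real-time, nonlytic viability: 600 HepG2 cells/well mixed with NanoLuc enzyme plus prosubstrate; 5 h settle, compound (DMSO) added by pintool; luminescence monitored over 40 h at 37 C.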
Test [6] in a line: qHTS RealTime-Glo MT Cell Viability Assay in HEK293 cells - 32 hour (AID 1224868). Also: nearly all actives have a fitted effect of over 50% in size. Also: potency is read from the fitted curve at half-maximal effect. The method in brief:
(§1)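 Cells + reagent dispensed (600 cells/well, HEK293) → 5 h at 37 C/5% CO2 → 23 nL compound in DMSO pinned → 40 h at 37 C → luminescence read at 0, 8, 16, 24, 32, 40 h.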

Test [7] in a line: qHTS RealTime-Glo MT Cell Viability Assay in HepG2 cells - 40 hour (AID 1224870). Also: nearly all actives have a fitted effect of over 50% in size. Also: potency is read from the fitted curve at half-maximal effect. The essentials:
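Real-time viability: cells seeded at 600 per well together with NanoLuc and cell-permeant prosubstrate, compounds added after 5 h incubation. Luminescence tracked at 0, 8, 16, 24, 32 and 40 h of exposure.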

Test [8] in a line: A CellTox Green Cytotoxicity Assay to monitor cytotoxicity in HEK293 cells - 40 hour (AID 1224871). Also: nearly all actives have a fitted effect of over 45% in size. Also: potency is read from the fitted curve at half-maximal effect. The essentials:
(§2)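 HEK293 cells, 600/well, were preincubated 5 hours and then exposed to compounds at 37 C for up to 40 hours. A cell-impermeant cyanine dye staining dead-cell DNA was read by fluorescence at 0, 8, 16, 24, 32 and 40 h time points.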

The target in test [9] is Nuclear receptor subfamily 1 group I member 3 (Homo sapiens) (UniProt Q14994). Description: qHTS assay to identify small molecule antagonists of the constitutive androstane receptor (CAR) signaling pathway (AID 1224838). Also: nearly all actives have a fitted effect of over 40% in size. Also: potency is read from the fitted curve at half-maximal effect. The method in brief:
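HepG2 cells stably carrying hCAR and a CYP2B6-2.2kb luciferase reporter, seeded 4 hrs before compound (15 concentrations). Stimulated with 50 nM CITCO for 24 hr at 37 C. ONE-Glo luminescence read after 30 min at room temperature.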

Test [10] shares this target. As to the kind of experiment: qHTS assay to identify small molecule agonists of the constitutive androstane receptor (CAR) signaling pathway (AID 1224839). Also: nearly all actives have a fitted effect of over 15% in size. Also: potency is read from the fitted curve at half-maximal effect. As to activation: % is scaled to controls: 0 for no effect and ±100 for the full control effect. The method in brief: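 Luminescence read-out (ONE-Glo, 30 min, room temperature) from double-stable HepG2-CYP2B6-hCAR cells exposed 24 h to 15-point compound series in presence of 0.75 uM PK11195 final.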
A short description of test [11]: qHTS assay to identify small molecule antagonists of the estrogen related receptor signaling pathway with the pleiotropic PPARgamma coactivator (PGC) from Tox21 10K library - cell viability counter screen (AID 1224840; active = well fitted cell-killing curve with a large enough effect in the repeat runs, not every such curve was filed as active; also: nearly all actives have a fitted effect of over 40% in size; also: potency is read from the fitted curve at half-maximal effect). The method in brief: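 PGC/ERR cells (2,000/well) plated 6 h, then compound-treated for 17.5 h at 37 C. Viability measured by CellTiter-Fluor fluorescence after 30 min at 37 C, multiplexed with the pathway assay.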

Test [12] can be described thus: qHTS assay to identify small molecule agonists of the hypoxia (HIF-1) signaling pathway (AID 1224846; active = well fitted activation curve with a large enough effect in the signal ratio in the repeat runs, not every such curve was filed as active; the % refers to the signal ratio; also: potency is read from the fitted curve at half-maximal effect). The essentials:
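HRE-bla ME-180 beta-lactamase reporter cells in medium with 0.5% dialyzed FBS, pre-incubated 5 h then exposed to compounds 17 h at 37C, 5% CO2; reporter induction read with CCF4-AM FRET substrate.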

Test [13] can be described thus: A CellTox Green Cytotoxicity Assay to monitor cytotoxicity in HEK293 cells - 0 hour (AID 1224869). The essentials: as §2
Test [14] in a line: qHTS RealTime-Glo MT Cell Viability Assay in HEK293 cells - 16 hour (AID 1224872). Also: nearly all actives have a fitted effect of over 50% in size. Also: potency is read from the fitted curve at half-maximal effect. The essentials:
as §1

Test [15] in a line: qHTS assay to identify small molecule antagonists of the constitutive androstane receptor (CAR) signaling pathway - cell viability counter screen (AID 1224837). Also: % is scaled to controls: 0 for no effect and ±100 for the full control effect; nearly all actives have a fitted effect of over 45% in size. The method in brief:
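HepG2 cells stably carrying hCAR and CYP2B6-2.2kb reporter, stimulated with 50 nM CITCO and compounds at 15 concentrations for 23 h at 37 C. Viability measured by CellTiter-Fluor fluorescence.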

A short description of test [16]: qHTS assay to identify small molecule antagonists of the estrogen related receptor signaling pathway with the pleiotropic PPARgamma coactivator (PGC) from Tox21 10K library (AID 1224841; call rule not given here; also: potency is read from the fitted curve at half-maximal effect). The essentials: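 PGC/ERR cell line, 2,000 cells/well, pre-incubated 6 hours at 37 C, then exposed to compounds for 18 hours at 37 C; luciferase read with One-Glo luminescence after 30 min at room temperature.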

Test [17] can be described thus: qHTS assay to identify small molecule agonists of the estrogen related receptor signaling pathway with the pleiotropic PPARgamma coactivator (PGC) from Tox21 10K library (AID 1224842). Also: % is scaled to controls: 0 for no effect and ±100 for the full control effect; nearly all actives have a fitted effect of over 15% in size. The essentials: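 Luminescence from One-Glo (30 min, room temperature) measured after PGC/ERR cells had 18 h at 37 C with pinned compound (23 nL in DMSO). Cells had been seeded at 2,000 per well and pre-incubated 6 h.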

The nature of test [18]: qHTS assay to identify small molecule antagonists of the estrogen related receptor (ERR) signaling pathway from Tox21 library (AID 1224848). The method in brief: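 Reading was by luminescence 30 min after ONE-Glo addition. Before that, ERR cells at 2,000 per well had rested 6 h at 37 C/5% CO2 and then received pin-tooled compounds in DMSO for 18 h at 37 C.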
Test [19] is described as follows: qHTS assay to identify small molecule agonists of the estrogen related receptor (ERR) signaling pathway from Tox21 library (AID 1224849; calls by dose curve; also: % is scaled to controls: 0 for no effect and ±100 for the full control effect; nearly all actives have a fitted effect of over 15% in size). The following applies: ERR reporter cell line, ONE-Glo luciferase, 18 h. The method in brief: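 ERR reporter cells (NTP line) pre-incubated 6 hours at 37 C, then exposed to compounds for 18 hours at 37 C. ONE-Glo luciferase luminescence was read after 30 minutes at room temperature.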

Structures are written as SMILES. Where “and” joins values, the source holds several entries; their conditions need not be identical. Equal values may be shown once. Inconclusive results are not listed. Where a structure was tested more than once in an assay, its records may differ in their call. Calls of active or inactive are those of the source. Unless noted, calls follow the shape of the dose curve; as a rule, active = well fitted curve in the direction sought with a large enough effect in the repeat runs; inconclusive = weak or mixed curves; inactive = no such curve, though single readings can be large; an effect the other way counts as inactive or inconclusive.

Sequence of Thyrotropin receptor (Homo sapiens) (P16473 whole entry, looked up): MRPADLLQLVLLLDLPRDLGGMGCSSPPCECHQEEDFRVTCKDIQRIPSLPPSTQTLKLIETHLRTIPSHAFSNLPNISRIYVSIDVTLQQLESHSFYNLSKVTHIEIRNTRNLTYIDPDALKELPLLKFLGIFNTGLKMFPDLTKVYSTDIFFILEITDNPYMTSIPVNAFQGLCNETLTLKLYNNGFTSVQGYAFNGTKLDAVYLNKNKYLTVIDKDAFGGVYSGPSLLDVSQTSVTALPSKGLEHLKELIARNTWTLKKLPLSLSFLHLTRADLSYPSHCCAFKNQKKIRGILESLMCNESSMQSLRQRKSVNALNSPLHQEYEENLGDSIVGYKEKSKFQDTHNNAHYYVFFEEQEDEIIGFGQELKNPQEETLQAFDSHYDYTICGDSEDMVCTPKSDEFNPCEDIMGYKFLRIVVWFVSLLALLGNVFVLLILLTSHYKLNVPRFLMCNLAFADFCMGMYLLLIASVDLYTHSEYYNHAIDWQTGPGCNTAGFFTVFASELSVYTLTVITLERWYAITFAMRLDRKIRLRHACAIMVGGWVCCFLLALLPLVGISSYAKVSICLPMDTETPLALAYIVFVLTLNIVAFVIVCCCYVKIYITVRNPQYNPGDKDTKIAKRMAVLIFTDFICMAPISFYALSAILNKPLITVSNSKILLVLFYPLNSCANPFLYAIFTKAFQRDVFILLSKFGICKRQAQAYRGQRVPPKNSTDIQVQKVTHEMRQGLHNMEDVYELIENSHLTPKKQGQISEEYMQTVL
Sequence of Nuclear receptor subfamily 1 group I member 3 (Homo sapiens) (Q14994 whole entry, looked up): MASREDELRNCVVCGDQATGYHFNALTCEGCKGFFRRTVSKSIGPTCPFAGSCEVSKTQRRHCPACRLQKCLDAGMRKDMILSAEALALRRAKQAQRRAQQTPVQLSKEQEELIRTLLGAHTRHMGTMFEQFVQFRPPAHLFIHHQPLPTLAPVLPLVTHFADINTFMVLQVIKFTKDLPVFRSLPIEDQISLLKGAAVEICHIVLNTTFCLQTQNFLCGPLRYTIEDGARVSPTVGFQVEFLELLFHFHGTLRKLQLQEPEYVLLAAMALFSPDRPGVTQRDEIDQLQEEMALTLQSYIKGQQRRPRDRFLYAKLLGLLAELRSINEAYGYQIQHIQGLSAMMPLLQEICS

For `O=C1OC2(c3ccc(O)cc3Oc3cc(O)ccc32)c2ccccc21`, the Potency entry in [1], in [2], in test [3], in test [4], in [5] and in [6] was “inactive” in each case. The Potency entry in test [7] is “inactive”. Also, the Potency in test [8] was 692 nM (active) and 1.2 µM (active).

For the molecule `CCN(CC)c1ccc2c(C)cc(=O)oc2c1`, the Potency result in test [9], in [11], in [1], in [2], in [3] and in test [4] was “inactive” each time. Moreover, the Potency entry in [5], in [13], in test [7] and in test [8] was “inactive” each time. Also, the Potency in [10] was 27.5 µM (active) and 48.6 µM (active); in [12] it was 44 µM (active) and 43.6 µM (active); in [6], 34.9 µM (active); in [14], 39.2 µM (active).

With `CCc1cc(C(C)(C)C)c(O)c(C(C)(C)C)c1`, the Potency entry in test [15], in [9], in [11], in test [1], in test [2] and in [5] was “inactive” in each case. Also, the Potency entry in test [6], in [13], in test [7] and in test [14] was “inactive” in each case. Further, the Potency entry in test [10] is “inactive and 12.2 µM (active)”; in test [8] it was 21.9 µM (active).

Take `CCCCCCCCCCCC[N+](C)(C)C`: the Potency entry in test [9], in [10], in test [2], in test [3] and in test [14] was “inactive” in each case. The Potency in [4] is 113 µM (active) and inactive; in [6], 6.15 µM (active) and 3.47 µM (active); in [7] it was 48.9 µM (active) and 49 µM (active) and 43.6 µM (active); in test [8], 54.8 µM (active) and 17.4 µM (active) and 54.9 µM (active).

Take `CC(C)CCCCCCc1ccc(O)cc1`: the Potency in test [9] is 1.11 µM (active); in test [10], “inactive and 17.2 µM (active)”; in test [11], 48.6 µM (active); in test [2], 11.2 µM (active); in [4], 91.4 µM (active) and 56.6 µM (active); in test [5] it was 22.3 µM (active) and inactive. Besides, the Potency was 2.23 µM (active) in [6]; 19.8 µM (active) and 38.9 µM (active) in test [8]; 3.96 µM (active) in [14]. Besides, the Potency result in test [13] is “inactive”.

As to `Cc1ccc(-c2cc(C(F)(F)F)nn2-c2ccc(S(N)(=O)=O)cc2)cc1`, the Potency in [11] was 54.3 µM (active) and 54.5 µM (active) and inactive; in test [16], 60.9 µM (active) and inactive; in [1], 48.4 µM (active) and 34.4 µM (active) and inactive; in test [2], 48.8 µM (active) and 54.9 µM (active) and inactive; in test [4] it was 100 µM (active) and 113 µM (active); in [18], 27.2 µM (active) and 61.1 µM (active). In addition, the Potency in test [5] was 48.8 µM (active) and 49 µM (active); in test [6] it was 38.7 µM (active) and 30.9 µM (active); in [8] it was 54.7 µM (active) and 54.9 µM (active) and inactive; in test [14], 38.7 µM (active) and 27.5 µM (active) and inactive. The Potency result in test [17], in test [3] and in test [13] was “inactive” each time. Besides, the activity change, positive = activation is -20.4% (inactive) in [19] (at 42.5 µM (top of the series)); -66.1% (inactive) and -48.6% (inactive) in test [19] (at 92.4 µM (top of the series)).

In the case of `c1ccc2c(c1)-c1cccc3c1c-2cc1ccccc13`, the Potency result in test [15], in test [9], in test [11], in test [3], in test [5] and in [6] was “inactive” each time. The Potency result in test [13], in test [7], in test [8] and in [14] was “inactive” each time. Besides, the Potency was 21.2 µM (active) and 17.2 µM (active) in test [10]; 33.9 µM (active) in test [2]; 78.2 µM (active) and 89.8 µM (active) in [4].

For `CNCCC(Oc1ccc(C(F)(F)F)cc1)c1ccccc1` (stereo not given), the Potency was 29.8 µM (active) in test [9]; 67.7 µM (active) and 29.8 µM (active) in test [11]; 112 µM (active) and 49.2 µM (active) in test [4]. In addition, in [1], the Potency entry is “inactive”.
